Results as given in PubChem BioAssay (NCATS).

Biological target: Cytochrome P450 3A4 (Homo sapiens) (UniProt P08684)
Assay: qHTS Assay for Activators of Cytochrome P450 3A4 (AID 885); further: nearly all actives have a fitted effect of over 65% in size
Settings: recombinant CYP3A4, Luciferin-PPXE luminescence, 60 min; series mostly up to 57.1 µM; activity change, positive = activation: at the top concentration; active means well fitted activation curve with a large enough effect; inconclusive means small, poorly fitted or top-dose-only effect; inactive means no such curve, though single readings can be large or run the other way
Method in brief: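 Using 20nM recombinant human CYP3A4 in potassium phosphate (200mM), substrate Luciferin-PPXE at 25uM, luminescent luciferin detection followed a 60-min RT NADPH reaction; data scaled to 57 uM ketoconazole.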

Cytochrome P450 3A4 (Homo sapiens), sequence (P08684 whole entry, looked up): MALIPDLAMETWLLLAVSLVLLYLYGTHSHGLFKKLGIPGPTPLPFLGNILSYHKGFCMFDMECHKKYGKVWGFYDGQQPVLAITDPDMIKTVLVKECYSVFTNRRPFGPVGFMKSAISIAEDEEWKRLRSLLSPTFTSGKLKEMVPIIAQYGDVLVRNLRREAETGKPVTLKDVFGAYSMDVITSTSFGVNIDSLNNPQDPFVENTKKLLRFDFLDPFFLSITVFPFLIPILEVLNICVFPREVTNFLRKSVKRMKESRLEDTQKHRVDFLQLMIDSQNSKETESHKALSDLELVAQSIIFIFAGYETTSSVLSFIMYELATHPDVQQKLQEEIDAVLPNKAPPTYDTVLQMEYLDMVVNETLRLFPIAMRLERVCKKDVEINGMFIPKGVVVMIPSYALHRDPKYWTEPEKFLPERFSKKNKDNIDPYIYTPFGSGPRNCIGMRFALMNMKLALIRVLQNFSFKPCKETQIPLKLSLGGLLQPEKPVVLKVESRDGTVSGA

Activity change, positive = activation, inactive:
COC(=O)c1ccc(C(NC(=O)OCc2ccccc2)/C(=C/[C@@H](C)C(=O)N(C)C)c2cccnc2)cc1 (stereo partly drawn) -95.4%
COC(=O)CNC(=O)C1(C)C=CCN1C(=O)c1ccccc1 (stereo not drawn) -71.4%
COCCNC(=O)[C@H](C)/C=C(\c1cccnc1)C(NC(=O)OCc1ccccc1)c1ccc(C(=O)OC)cc1 (stereo partly drawn) -95.9%
CCCCCCN(C(=O)CCCCCN1C(=O)NC(c2ccc(C(C)(C)C)cc2)C(C(=O)OCc2ccccc2)=C1C)C(C(=O)NCCCC)c1ccc(OCC(=O)OC)c(C(=O)OC)c1 (stereo not drawn) -96.4%
CCCC[C@@H]1C[C@H]1[C@@H](NP(=O)(c1ccccc1)c1ccccc1)c1ccccc1OC -95.5%
COC(=O)c1ccc(C(NC(=O)OCc2ccccc2)/C(=C/[C@@H](C)C(=O)NCC2CC2)c2cccnc2)cc1 (stereo partly drawn) -101%
C[C@@H]1C=C[C@](Cc2ccccc2)(C(=O)NCC2CC2)N1C(=O)c1ccccc1 -73.8%
CC(=O)N1[C@H](C)C=C[C@]1(Cc1ccccc1)C(=O)NCc1cc(F)cc(C(F)(F)F)c1 -74.1%
